In PubChem BioAssay (Tox21):
Results filed as inconclusive are left out. The source made the active and inactive calls. Calls follow the shape of the dose curve; as a rule, active = well fitted curve in the direction sought with a large enough effect in the repeat runs; inconclusive = weak or mixed curves; inactive = no such curve, though single readings can be large; an effect the other way counts as inactive or inconclusive.

Assays:
[1] = A CellTox Green Cytotoxicity Assay to monitor cytotoxicity in HEK293 cells - 24 hour (AID 1224875); also: potency is read from the fitted curve at half-maximal effect; nearly all actives have a fitted effect of over 45% in size
How it was run: (§1)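 Seeding of HEK293 cells together with cytotoxicity dye preceded a 5 h incubation at 37 C/5% CO2. Test compounds in DMSO were then added and fluorescence monitored across 40 h.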

[2] = qHTS RealTime-Glo MT Cell Viability Assay in HepG2 cells - 32 hour (AID 1224877); also: nearly all actives have a fitted effect of over 55% in size; also: potency is read from the fitted curve at half-maximal effect
How it was run: (§2)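 Cells + NanoLuc/prosubstrate dispensed (600 cells/well) → 5 h at 37 C/5% CO2 → compounds in DMSO transferred → 40 h incubation at 37 C, luminescence read at 0, 8, 16, 24, 32, 40 h.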

[3] = A CellTox Green Cytotoxicity Assay to monitor cytotoxicity in HEK293 cells - 16 hour (AID 1224888); also: nearly all actives have a fitted effect of over 35% in size; also: potency is read from the fitted curve at half-maximal effect
How it was run: as §1

[4] = A CellTox Green Cytotoxicity Assay to monitor cytotoxicity in HepG2 cells - 8 hour (AID 1224890); also: nearly all actives have a fitted effect of over 45% in size; also: potency is read from the fitted curve at half-maximal effect
How it was run: (§3)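 Nonlytic assay: viable cells exclude the dye, so fluorescence scales with cell death. HepG2 at 600 cells/well, compounds added after 5 h, signal read across 40 h.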

[5] = qHTS assay to identify small molecule antagonists of the estrogen receptor alpha (ER-alpha) signaling pathway using the BG1 cell line in the presence of 0.1 nM 17-beta-estradiol - cell viability counter screen (AID 1259241); also: nearly all actives have a fitted effect of over 40% in size; also: potency is read from the fitted curve at half-maximal effect
How it was run: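 Live-cell protease activity (CellTiter-Fluor fluorescence, 30 min) was read in the same wells after VM7Luc4E2 cells had been exposed to compounds with 0.1 nM 17beta-estradiol for 22 hr at 37C.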

[6] = target: Androgen receptor (Homo sapiens) (UniProt P10275); assay: qHTS assay to identify small molecule antagonists of the androgen receptor (AR) signaling pathway using the MDA cell line in the presence of 0.5 nM R1881 (AID 1259243); also: nearly all actives have a fitted effect of over 50% in size; also: potency is read from the fitted curve at half-maximal effect
How it was run: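 We exposed MDA-kb2 cells to compounds under 0.5 nM R1881 stimulation for 16 hr at 37C and quantified MMTV-driven luciferase by luminescence.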

[7] = A CellTox Green Cytotoxicity Assay to monitor cytotoxicity in HepG2 cells - 16 hour (AID 1224876); also: nearly all actives have a fitted effect of over 45% in size; also: potency is read from the fitted curve at half-maximal effect
How it was run: as §3

[8] = A CellTox Green Cytotoxicity Assay to monitor cytotoxicity in HepG2 cells - 24 hour (AID 1224878); also: nearly all actives have a fitted effect of over 45% in size; also: potency is read from the fitted curve at half-maximal effect
How it was run: as §3

[9] = A CellTox Green Cytotoxicity Assay to monitor cytotoxicity in HepG2 cells - 40 hour (AID 1224879); also: nearly all actives have a fitted effect of over 40% in size; also: potency is read from the fitted curve at half-maximal effect
How it was run: as §3

[10] = A CellTox Green Cytotoxicity Assay to monitor cytotoxicity in HepG2 cells - 0 hour (AID 1224882); also: nearly all actives have a fitted effect of over 35% in size
How it was run: as §3

[11] = A CellTox Green Cytotoxicity Assay to monitor cytotoxicity in HepG2 cells - 32 hour (AID 1224883); also: nearly all actives have a fitted effect of over 50% in size; also: potency is read from the fitted curve at half-maximal effect
How it was run: as §3

[12] = A CellTox Green Cytotoxicity Assay to monitor cytotoxicity in HEK293 cells - 8 hour (AID 1224884); also: nearly all actives have a fitted effect of over 35% in size; also: potency is read from the fitted curve at half-maximal effect
How it was run: as §1

[13] = qHTS RealTime-Glo MT Cell Viability Assay in HEK293 cells - 8 hour (AID 1224887); also: nearly all actives have a fitted effect of over 50% in size; also: potency is read from the fitted curve at half-maximal effect
How it was run: (§4)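 Tox21 screen in HEK293 using RealTime-Glo MT chemistry, with cells and reagent co-dispensed. Luminescence proportional to viable cell number was captured at intervals during 40 h compound exposure at 37 C.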

[14] = qHTS assay to identify small molecule antagonists of the androgen receptor (AR) signaling pathway using the MDA cell line in the presence of 0.5 nM R1881 - cell viability counter screen (AID 1259242); also: nearly all actives have a fitted effect of over 45% in size; also: potency is read from the fitted curve at half-maximal effect
How it was run: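 R1881 at 0.5 nM final stimulated MDA-kb2 cells during 16 hr compound treatment at 37C. Cytotoxicity read: CellTiter-Fluor fluorescence after 30 min.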

[15] = target: Estrogen receptor (Homo sapiens) (UniProt P03372); assay: qHTS assay to identify small molecule antagonists of the estrogen receptor alpha (ER-alpha) signaling pathway using the BG1 cell line in the presence of 0.1 nM 17-beta-estradiol (AID 1259244); also: nearly all actives have a fitted effect of over 50% in size; also: potency is read from the fitted curve at half-maximal effect
How it was run: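 VM7Luc4E2; 4xERE-luciferase; 0.1 nM E2 final; 22 h co-incubation, 37C; ONE-Glo luminescence after 30 min at room temperature.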

[16] = A CellTox Green Cytotoxicity Assay to monitor cytotoxicity in HEK293 cells - 32 hour (AID 1224881); also: nearly all actives have a fitted effect of over 40% in size; also: potency is read from the fitted curve at half-maximal effect
How it was run: as §1

[17] = qHTS RealTime-Glo MT Cell Viability Assay in HepG2 cells - 16 hour (AID 1224885); also: nearly all actives have a fitted effect of over 50% in size; also: potency is read from the fitted curve at half-maximal effect
How it was run: as §2

[18] = qHTS RealTime-Glo MT Cell Viability Assay in HEK293 cells - 24 hour (AID 1224886); also: nearly all actives have a fitted effect of over 50% in size; also: potency is read from the fitted curve at half-maximal effect
How it was run: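 Tox21 10K qHTS, HEK293, 600 cells/well, RealTime-Glo reagent co-dispensed with cells; 5 h preincubation, compound by pintool, 37 C, luminescence at 0–40 h.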

[19] = qHTS RealTime-Glo MT Cell Viability Assay in HEK293 cells - 0 hour (AID 1224880)
How it was run: as §4

[20] = qHTS RealTime-Glo MT Cell Viability Assay in HepG2 cells - 0 hour (AID 1224889); also: nearly all actives have a fitted effect of over 50% in size; also: potency is read from the fitted curve at half-maximal effect
How it was run: as §2

Measured: Potency

Androgen receptor (Homo sapiens), sequence (P10275 whole entry, looked up): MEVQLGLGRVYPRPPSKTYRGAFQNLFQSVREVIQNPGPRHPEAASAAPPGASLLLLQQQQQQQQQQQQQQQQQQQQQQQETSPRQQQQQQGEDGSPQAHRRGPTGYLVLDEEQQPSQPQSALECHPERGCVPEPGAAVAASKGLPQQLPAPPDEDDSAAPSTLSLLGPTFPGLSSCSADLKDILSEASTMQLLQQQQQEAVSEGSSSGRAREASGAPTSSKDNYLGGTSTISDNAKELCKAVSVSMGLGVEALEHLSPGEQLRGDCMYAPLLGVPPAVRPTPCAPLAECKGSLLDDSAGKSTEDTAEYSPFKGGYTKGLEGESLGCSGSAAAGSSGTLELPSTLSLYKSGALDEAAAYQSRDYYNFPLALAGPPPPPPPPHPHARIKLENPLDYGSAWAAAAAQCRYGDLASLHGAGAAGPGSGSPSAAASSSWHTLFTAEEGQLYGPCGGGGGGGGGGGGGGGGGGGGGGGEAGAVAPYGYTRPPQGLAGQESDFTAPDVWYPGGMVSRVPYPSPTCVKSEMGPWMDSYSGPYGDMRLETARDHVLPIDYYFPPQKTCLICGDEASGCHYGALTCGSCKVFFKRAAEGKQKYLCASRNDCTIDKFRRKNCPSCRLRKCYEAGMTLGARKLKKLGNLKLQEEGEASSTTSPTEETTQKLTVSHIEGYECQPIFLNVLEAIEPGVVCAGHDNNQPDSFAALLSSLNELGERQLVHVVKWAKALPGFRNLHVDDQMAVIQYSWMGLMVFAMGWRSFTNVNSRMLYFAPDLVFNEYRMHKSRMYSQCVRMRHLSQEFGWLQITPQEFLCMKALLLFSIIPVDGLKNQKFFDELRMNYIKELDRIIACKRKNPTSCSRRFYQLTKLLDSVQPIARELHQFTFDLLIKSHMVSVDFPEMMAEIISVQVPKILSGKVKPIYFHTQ
Estrogen receptor (Homo sapiens), sequence (P03372 whole entry, looked up): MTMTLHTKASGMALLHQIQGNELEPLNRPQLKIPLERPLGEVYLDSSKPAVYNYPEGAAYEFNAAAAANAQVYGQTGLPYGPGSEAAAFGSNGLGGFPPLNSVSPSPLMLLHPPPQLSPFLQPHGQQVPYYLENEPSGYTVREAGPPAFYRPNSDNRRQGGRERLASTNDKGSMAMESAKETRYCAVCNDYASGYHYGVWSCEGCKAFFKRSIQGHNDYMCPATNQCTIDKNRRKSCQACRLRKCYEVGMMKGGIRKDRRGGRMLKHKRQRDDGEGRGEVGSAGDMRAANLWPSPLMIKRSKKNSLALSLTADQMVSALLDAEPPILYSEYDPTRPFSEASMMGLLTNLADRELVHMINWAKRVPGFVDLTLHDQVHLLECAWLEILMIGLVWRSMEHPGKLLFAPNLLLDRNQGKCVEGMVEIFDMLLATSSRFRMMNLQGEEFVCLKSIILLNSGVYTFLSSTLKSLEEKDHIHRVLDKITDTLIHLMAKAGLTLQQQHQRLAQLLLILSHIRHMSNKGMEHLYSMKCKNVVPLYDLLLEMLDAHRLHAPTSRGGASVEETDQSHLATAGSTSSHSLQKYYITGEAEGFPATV

O=C1OC2(c3ccccc31)c1ccc(O)c(Br)c1Oc1c2ccc(O)c1Br
active: [1] 6.92 µM | [3] 21.9 µM | [4] 12.3 µM
inactive: [2] | [5] | [6]

CN1CCN(CCCN2c3ccccc3Sc3ccc(Cl)cc32)CC1
inactive: [10] | [12] | [13] | [14] | [15]
active: [7] 23.9 µM | [8] 23.9 µM | [9] 23.9 µM | [11] 23.9 µM

CCCCCN=C(N)N/N=C/c1c[nH]c2ccc(OC)cc12
active: [7] 6.74 µM | [8] 5.35 µM | [9] 5.35 µM | [16] 6.01 µM | [11] 6.01 µM | [12] 15.1 µM | [17] 7.56 µM | [18] 4.77 µM | [13] 8.49 µM | [3] 7.56 µM | [4] 10.7 µM
inactive: [10]

CCCCCCCC1CCC(=O)O1 (centres undefined)
inactive: [19]

CC1=C(/C=C/C(C)=C/C=C/C(C)=C\C(=O)O)C(C)(C)CCC1
active: [9] 55.1 µM
not listed: [1] | [5] | [6] | [8] | [11] | [15] | [16] | [18]
inactive: all other assays above

Nc1c(Br)cc([N+](=O)[O-])cc1Br
not listed: [1] | [6] | [7] | [9] | [14] | [20]
inactive: all other assays above

NC(=O)c1ccccc1Cl
not listed: [1] | [6] | [7] | [9]
inactive: all other assays above

CC(C)c1ccc2sc3ccccc3c(=O)c2c1
active: [9] 19.5 µM
not listed: [1] | [2] | [6] | [13] | [18] | [19]
inactive: all other assays above

Nc1cccnc1N
not listed: [1] | [2] | [5] | [6] | [7] | [9] | [13] | [18]
inactive: all other assays above

Clc1nc(C(Cl)(Cl)Cl)c(Cl)c(Cl)c1Cl
inactive: [7] | [19] | [10] | [18] | [20] | [4] | [5] | [15]
active: [8] 43.6 µM | [9] 43.6 µM | [11] 43.6 µM | [14] 30.6 µM

CCCCCCCCCCCCCCCCCCNC(=O)OC1CCN(C(=O)OC[C@H](COC(=O)N(Cc2cccc[n+]2CC)C(=O)c2ccccc2OC)OC)CC1
active: [12] 26.8 µM | [18] 10.7 µM | [13] 21.3 µM | [6] 23.7 µM | [15] 29.8 µM
inactive: [10] | [20] | [5]

CCC(C)(C)c1ccc(CC(C)CN2C[C@@H](C)O[C@@H](C)C2)cc1 (some centres undefined)
active: [8] 21.3 µM | [16] 23.9 µM | [11] 21.3 µM | [3] 23.9 µM
not listed: [1] | [4] | [6] | [7] | [9] | [12]
inactive: all other assays above

CN(C[C@@H](CC[N+]12CCC(C3CCCCC3)(CC1)CC2)c1ccc(Cl)c(Cl)c1)C(=O)c1cc(C(F)(F)F)cc(C(F)(F)F)c1
inactive: [19] | [10]
active: [7] 24.5 µM | [8] 24.5 µM | [9] 24.5 µM | [16] 34.7 µM | [11] 24.5 µM | [12] 43.6 µM | [17] 21.9 µM | [18] 3.09 µM | [13] 3.47 µM | [4] 38.9 µM | [5] 54.5 µM | [6] 68.6 µM

CC(=O)N(C)C
inactive: [19]

CN1CCN(C)CC1
not listed: [1] | [7] | [20]
inactive: all other assays above

NCc1ccco1
inactive: [2] | [8] | [19] | [16] | [10] | [11] | [17] | [18] | [20] | [4] | [14]

c1ccc(-c2nc3ccccc3[nH]2)cc1
active: [18] 21.9 µM | [13] 21.9 µM
not listed: [1] | [5] | [6] | [7] | [20]
inactive: all other assays above

CCC(O)CO (centres undefined)
not listed: [1] | [3] | [7]
inactive: all other assays above

COc1ccc2ccccc2c1
inactive: [19]

Cc1ccc(Cl)c(N)c1Cl
not listed: [1] | [2] | [6] | [8] | [9] | [11] | [15] | [16]
inactive: all other assays above

CCC(=O)OC/C=C(\C)CCC=C(C)C
not listed: [1] | [2] | [5] | [9] | [13]
inactive: all other assays above

CCCCCCCC/C=C\CCCCCCCC(=O)N(CCO)CCO
inactive: [7] | [19] | [10] | [12] | [17] | [20] | [4] | [5]
active: [18] 43.5 µM | [13] 43.5 µM | [15] 30.5 µM

CS(=O)(=O)c1ccc([C@@H](CC2CCCC2)C(=O)Nc2cnccn2)cc1Cl
inactive: [19]

O=C(Nc1ccc([N+](=O)[O-])cc1)Nc1ccc([N+](=O)[O-])cc1 (tested in a mixture with another compound)
active: [11] 21.3 µM
not listed: [1] | [6] | [7] | [8] | [9] | [15] | [18]
inactive: all other assays above

O=C(CCN1CCC(c2ccccc2)C1)c1ccc2c(c1)OCCO2 (centres undefined)
inactive: [7] | [10] | [12] | [3] | [20] | [4] | [5] | [15]
active: [9] 26.8 µM | [11] 26.8 µM

C1=CCCC1
not listed: [1] | [3] | [9] | [12] | [13] | [16] | [18] | [19]
inactive: all other assays above

Oc1ccc(Cl)cc1C1CCCC1
inactive: [19] | [10] | [17] | [20] | [15]
active: [8] 54.9 µM | [9] 54.9 µM | [16] 49 µM | [11] 54.9 µM | [13] 27.5 µM | [4] 49 µM

CO[Si](OC)(c1ccccc1)c1ccccc1
not listed: [1] | [2] | [5] | [6] | [15] | [17] | [20]
inactive: all other assays above

Cc1cc(F)ccc1-c1cc(N2CC[C@@H](O)[C@H]2CO)ncc1N(C)C(=O)C(C)(C)c1cc(C(F)(F)F)cc(C(F)(F)F)c1
active: [2] 38.3 µM | [8] 38.3 µM | [9] 43 µM | [11] 43 µM | [17] 38.3 µM | [18] 17.1 µM | [20] 1.71 µM | [6] 38 µM
inactive: [10] | [12] | [5] | [14]

N#Cc1nc(Cl)c(Cl)c(Cl)c1Cl
active: [2] 19.5 µM | [8] 49 µM | [9] 24.5 µM | [11] 27.5 µM | [17] 21.9 µM | [18] 1.95 µM | [14] 54.5 µM | [6] 4.86 µM
inactive: [19] | [10] | [12] | [20] | [4]

CCCCCCCCCCCCN1CCCC1=O
inactive: [19] | [10] | [20] | [5] | [14] | [15]

CC1(C)[C@H](C(=O)OCc2cccc(Oc3ccccc3)c2)[C@@H]1C=C(Cl)Cl
not listed: [1] | [2] | [7] | [13]
inactive: all other assays above

CCCCCCCCc1ccc(Nc2ccc(CCCCCCCC)cc2)cc1
not listed: [1] | [2] | [3]
inactive: all other assays above

O=C1Cc2ccccc2C1
inactive: [19]

O=C(Cl)c1ccc(Cl)cc1Cl
active: [9] 54.9 µM | [11] 54.9 µM
inactive: [19] | [10] | [20] | [4] | [5] | [15]

CCC1(C)C(=O)N(Cl)C(=O)N1Cl (centres undefined)
not listed: [1] | [7] | [20]
inactive: all other assays above

Nc1ccc2c(S(=O)(=O)O)cccc2c1S(=O)(=O)O
not listed: [1] | [7] | [15] | [20]
inactive: all other assays above

CCCCCCCCOC(=O)c1cc(O)c(O)c(O)c1
active: [8] 43.6 µM | [9] 24.5 µM | [11] 43.6 µM | [17] 19.5 µM | [18] 11 µM | [13] 5.49 µM | [15] 24.3 µM
inactive: [19] | [10] | [12] | [20]

O=C1CCC(=O)N1
not listed: [1] | [3] | [7] | [9] | [13] | [18] | [19]
inactive: all other assays above
